This passage reports seed-corrected z-score results from PubChem BioAssay AID1159506 (National Center for Advancing Translational Sciences (NCATS), 2015).

In all, about 59,000 sequences were measured (the read-out: median about -0.00055, lowest 2% from about -2 on). The entries come from a sample that favours the lowest values as a whole.

A short description of the test: Identification of proteins required for the processing of the EWS-FLI1 nascent transcript.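 Further: robust z of luciferase light less the median z of siRNAs with the same seed.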 Particulars: TC32 Ewing sarcoma NR0B1-luc vs CMV-luc (EWS-FLI1 target promoter against control promoter), 48 h; screened at 20 nM (by protocol). As to the method: Ewing sarcoma (ES) cells depend on the EWS-FLI1 fusion transcription factor for cell survival. Using an assay of EWS-FLI1 activity and genome-wide siRNA screening we have identified proteins required for the processing of the EWS-FLI1 nascent transcript. Parallel genome-wide siRNA-mediated RNAi screens were conducted in Ewing sarcoma TC32 cell lines expressing a luciferase (luc) reporter protein driven by either the promoter of the EWS-FLI1 target gene NR0B1 (TC32-NR0B1-luc) or the CMV promoter (TC32-CMV-luc). Luciferase activity was assessed 48 hours post siRNA-transfection.
Twenty microl of serum-free media containing Lipofectamine RNAiMax (0.05 microl) was added to wells containing siRNA (0.8 pmol). Lipid and siRNA were allowed to complex for 45 min at ambient temperature before addition of 600 cells in RPMI-1640, 20% FBS to yield final transfection mixtures containing 20 nM siRNA in RPMI-1640, 10% FBS. Luciferase expression was measured using OneGlo (Promega, Madison, WI). The genome-wide screening campaign was conducted using Ambion's human genome library version 4.1 (Ambion, Austin TX). This library targets approximately 21000 human genes, three siRNAs per gene. Each siRNA is arrayed in an individual well of a 384-well plate. Parallel transfections were conducted in TC32-NR0B1-luc and TC32-CMV-luc cell lines and luciferase expression (OneGlo, Promega) was assayed 48 h later on a PerkinElmer Envision 2104 Multilabel plate reader (PerkinElmer, Waltham, MA). Qiagen's AllStars Negative control was incorporated on all screening plates for normalization (16 wells per plate). Qiagen, Germantown, MDsiGL4 was incorporated as a positive transfection control (16 wells per plate) on all plates. […] The raw luciferase data for the NR0B1- and CMV-luc screens were normalized and z-score-MAD transformed using standard methods (Chung et al., 2008). The miRNA-like seed sequence of every siRNA was determined and the median z-score for all siRNA sequences with the same seed sequence was calculated. This z-score was subtracted from the z-score associated with each siRNA with that seed sequence to generate a seed-adjusted z-score value (Z) that was used when the results for the three siRNAs corresponding to each gene were compared (Marine et al., 2012)
The sequence UUGGGUUCUACAAGCUUCC against SDE2 returned a seed-corrected z-score of -0.135.

As for UUCUUCAUCAGAUGGUUCC against SF3B2, the seed-corrected z-score is -3.21. On to UAUUCCCUAAUAAAGCAGG against ZMYM5, for which the seed-corrected z-score was 0.289. UUUUGAGUGGGUAUCAACC against VIM returned a seed-corrected z-score of 0.533. UUUAUAGUCAAUGGUAUUG against TAF1D gave a seed-corrected z-score of -0.19. As for AGUUGUAGAAGAACGAAUC against PSMD2, the seed-corrected z-score was -3.28.

UACUUUGUUAUAGGAUCUC against CWC22 registered a seed-corrected z-score of -0.653. UGUGGAUUUUGGAUGCAGC against XKR5 displayed a seed-corrected z-score of -0.21.

Take UCCACGAAUAGCAAGUUGC against H2AFZ: the seed-corrected z-score is 0.129. For the sequence UCACAUGCAUCAAUUUUCG against NDUFB5, the seed-corrected z-score is 0.331. The figure for UGCUUUGCAAUGAUCUCUC against HNRNPM is -2.32; for UAAACUGAAACGGAAAUGC against PTCHD3P1 it is -0.411; for UACUUUACGUUCUUCGAUC against PAGE4 it is 0.246. The result for AUCUGCAUAAUGCACAUUC against SLC15A5 reads -2.92. The figure for UACAUUGAAGCCUAUGGUU against ARF5 is 0.767.

Consider AAAGAGGUACUCACAGGGC against LGR6, for which the seed-corrected z-score worked out at -0.878. The result for AAUAGGUGUAAGUCCGUGC against NR5A2 reads -2.54; that for UCUCGUUAGUGAUUAAGUC against SULF1, -0.403; that for UCCCUGACAACUCCAGGGU against CLDN9, 0.379.

UACGUCAAACGGAACUUCC against LRPPRC came in with a seed-corrected z-score of -0.194.

UUAGCUGCGUCAGAUAUCG against RPS6KA2 returned a seed-corrected z-score of -2.67.

Take AUUGUAAUCGCGAAUAUCC against MESDC2: the seed-corrected z-score is 0.809.

As for UUCUUUACAUGCUGCAUUC against GALNT11, the seed-corrected z-score came out at 0.394. The result for UUCUGUAUCUGCUCCUUGU against PFDN2 reads 1.09; that for AAUAUCCCAAUGUUCAUGC against FHDC1, -2.13. As for AGAUCAAUUAGUAAUCCUC against CHM, the seed-corrected z-score is -0.298. In the case of UUGGUUCCAUUGUAGGUCU against TSPAN3, the seed-corrected z-score was -0.422. The figure for AAUUUCUCCAGAAUCUAUG against TENM4 is -2.16.

AUCUGUCCAAGACAUUUGC against CHRNA7 came in with a seed-corrected z-score of -1.18.

Turning to UUGCAUGCAAUGGUGAGGC against S100A10, the seed-corrected z-score was determined as -1.4.

Sequence UUAGAUACGACAUAAGCAG against PGAP1 registered a seed-corrected z-score of 0.122. As for UCUCUUUGUGGUGUACUUG against FGF13, the seed-corrected z-score was -12.9. In the case of UCUGCGGAAACUUUGGUGG against CDH11, the seed-corrected z-score worked out at -0.023. For the sequence UCAUCAUCAAAGGCGAUGG against GDNF, the seed-corrected z-score was -2.86. As for UUAGGGACGAUGUCCACGG against RSPH6A, the seed-corrected z-score was -0.977. In the case of UUCCGUUGAUUCUUUCUCC against KAT5, the seed-corrected z-score was found to be -1.63. UGUUGUAGUAGUAACGCAG against LOC390937 registered a seed-corrected z-score of -3.19. As to UACAAUUACAUCAUCGUCC against GLT8D2, the seed-corrected z-score came to -0.139. The result for UAGUUCAUAAUCCAAGUCC against COL6A3 reads 0.0612; that for UUCUUCAACCUUGAGGCGG against SNAPC5, 0.755; that for UGUCGGAUGAGGUCAUUGC against TNS4, -2.96. For the sequence UUAUAUUCAUCCUUGUGAC against CRKL, the seed-corrected z-score worked out at 0.239. The figure for UUUCAUGCACCAACGGAUC against ABHD2 is -2.24; for UCUAGUAACUCCAUAAGUU against NAA20 it is 0.8.

In the case of UGCGGAUCAAGUCUGAGAC against MSH5, the seed-corrected z-score is -0.442.

UAUCCUUCAGGCUAAGAUG against SGOL1 had a seed-corrected z-score of -2.83. The figure for UAUAGGCCUUCUACAUUGC against ROM1 is 1.12; for AGUCAUAUCAUUUAUAGUG against FOXQ1 it is -0.473. Turning to UCUAGAUCAUGAAUGCUCC against ZNF25, the seed-corrected z-score is 1.08. Sequence AGAUGUGAUAGUGCUCUGG against TMEM52B displayed a seed-corrected z-score of -2.02. The figure for AUAAGUUGCAGCAAAAUCC against MAB21L1 is -0.725; for UUCUGCACUCGAGUAAAGG against MAD2L1 it is 0.536. As to UAAUCCGUAAAUUCGAUAC against RNF139, the seed-corrected z-score was found to be 0.709. Turning to GAUGCUACGAUACCAGCCA against LYPLA2P2, the seed-corrected z-score is 1.26. The figure for UGUUUCGUAAACAUUCACC against FUT10 is -0.285; for AUCCGAACACCCAUAAGCC against POLK it is -0.479; for UAAGUUGCAUGCCUGGUCA against RIMKLA it is -3.91.

UUCCAGAAAAAGCCGCACG against PLD6 had a seed-corrected z-score of -0.608.

Sequence UCAUGUGGCAUUUCUGGGA against LOC642852 registered a seed-corrected z-score of -2.43. The figure for UAAUUGCUGAUAUUCGAGC against EPB41L3 is -0.247; for UACGAGUCACGGGAAAUAC against TAF5 it is 0.238; for AAAUUAAUCUUCUUCAUUC against COX17 it is 0.109. UGUGCAACUGGUCUUGUGC against BBS4 had a seed-corrected z-score of 0.33. The result for UACUUUCGCCUCCUCAUCC against CCDC89 reads 1.17. The figure for CACCAGGAUGGUUUGGUUG against BRICD5 is 1.06; for UUUGGUGCUUAGUUUGUUC against LOC642262 it is -2.38.
